# Measurements reported in PubChem BioAssay (EPA / NIEHS).
# Records with an inconclusive call do not appear. Active and inactive are the calls of the source. How the source made its calls, unless noted: active means hit-call score of the fitted dose curve at least 0.9, where 1 is the maximum; inconclusive means response in the unintended direction; inactive means score below 0.9.
# Experiments:
# [1] = IUF_NPC2-5_viability_120hr: Viability Assessment at 120 hours in the Leibniz Research Institute for Environmental Medicine (IUF) Neural Progenitor Cell Migration and Differentiation Assay (NPC2-5) (AID 2284312; active means hit-call score of the fitted dose curve at least 0.9, where 1 is the maximum; inactive means score below 0.9)
# How it was run: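 Alamar blue resorufin fluorescence read after 5 days of differentiation, with compound present from day 0 and replenished at day 3. Primary hNPC spheres on laminin-coated plates, 37C; seven concentrations plus solvent control, fitted against DMSO.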
# [2] = IUF_NPC1_cytotoxicity_72hr: Cytotoxicity Assessment at 72 hours in the Leibniz Research Institute for Environmental Medicine (IUF) Neural Progenitor Cell Proliferation Assay (NPC1) (AID 2284332);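 further: rising LDH signal means more cytotoxicity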
# How it was run: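 hNPC spheres (fetal brain, gestational week 16-19) grown under proliferative EGF/FGF conditions, pH 7.2-7.6, were treated continuously for 72 h. Cytotoxicity came from LDH-coupled resazurin fluorescence in each well's supernatant.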
# SERPINA7 (gene 6906) = assay: CCTE_GLTED_hTBG: CCTE's human Thyroxine-binding Globulin (TBG) Inhibition Assay, Great Lakes Toxicology and Ecology Division (GLTED) Lab (AID 2284343);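 further: active chemicals lower fluorescence versus DMSO baseline by displacing probe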
# How it was run: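 Measures how far test chemicals displace ANSA bound to purified human TBG. The read-out is fluorescence at 380 nm excitation and 475 nm emission, taken after 2 h of incubation.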
# TTR (gene 7276) = assay: CCTE_GLTED_hTTR_0.125uM: CCTE's human Transthyretin (hTTR) Inhibition Assay, with 0.125uM TTR, Great Lakes Toxicology and Ecology Division (GLTED) Lab (AID 2284431; active means hit-call score of the fitted dose curve at least 0.9, where 1 is the maximum; inactive means score below 0.9;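 further: hits lower the fluorescence signal relative to DMSO baseline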)
# How it was run: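 TTR at 0.125uM incubated 2 h with test chemical; displacement of bound ANSA read by fluorescence (ex 380, em 475). Activity is signal loss versus DMSO baseline.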
# [3] = biological target: human Retinoic Acid Receptor beta (RARb), RARB (gene 5915) (UniProt P10826); assay: ATG_RARb_TRANS: Attagene TRANS-FACTORIAL HepG2 Assay for human Retinoic Acid Receptor beta (AID 2283004)
# How it was run: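 Induction of reporter mRNA from a chimeric RARb-Gal4 construct was measured by RT-PCR, FAM labelling, HpaI digestion and capillary electrophoresis. Measurements followed 24 h compound treatment of transiently transfected human HepG2 liver cells, with DMSO as baseline.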
# [4] = biological target: Retinoic acid receptor alpha (Homo sapiens) (UniProt P10276); assay: ATG_RARa_TRANS: Attagene TRANS-FACTORIAL HepG2 Assay for human Retinoic Acid Receptor alpha (RARa) (AID 2283005)
# How it was run: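 Reporter transcripts, measured by RT-PCR with fluorescent labeling and capillary electrophoresis after 24 h dosing, reflect activity of an exogenous human RARa–GAL4 fusion in transiently transfected HepG2. Fitted for increase relative to DMSO.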
# [5] = biological target: Androgen Receptor/SRC-1 Co-activator, AR (gene 367) (UniProt P10275); assay: OT_AR_ARSRC1_0960: Odyssey Thera (OT) 16-hour HEK293T Protein-Complementation Assay for Androgen Receptor/SRC-1 Co-activator (AID 2283353);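 further: actives raise the signal above DMSO so potency reflects increased AR and SRC-1 complex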
# How it was run: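 Interaction of AR with SRC-1 was followed by YFP fragment complementation in HEK293T cells after 16 h of dosing. Gain of nuclear-over-cytoplasmic 488 nm fluorescence against DMSO controls defined activity.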
# [6] = biological target: Androgen Receptor/SRC-1 Co-activator, AR (gene 367) (UniProt P10275); assay: OT_AR_ARSRC1_0480: Odyssey Thera (OT) 8-hour HEK293T Protein-Complementation Assay for Androgen Receptor/SRC-1 Co-activator (AID 2283354);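 further: hits raise the complementation signal above DMSO so AC50 marks enhancers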
# How it was run: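 Measures AR/SRC-1 binding by Venus YFP fragment complementation in HEK293T stable lines at 8 h post-dose. Imaging quantifies the 488nm nucleus/cytoplasm ratio in ≥400 cells; DMSO defines baseline.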
# [7] = biological target: Agonist Androgen Response Element (ARE), AR (gene 367) (UniProt P10275); assay: OT_AR_ARELUC_AG_1440: Odyssey Thera (OT) 24-hour CHO-K1 Luciferase Assay for Agonist Androgen Response Element (ARE) (AID 2283379)
# How it was run: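 Agonist mode, 24 h exposure in CHO-K1 ARE-luciferase cells; values reflect luminescence induction over vehicle.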
# AR (gene 367) [8] = biological target: AR (gene 367) (UniProt P10275); assay: ACEA_AR_agonist_80hr: ACEA Biosciences xCELLigence Real-Time Cell Analysis on Androgen Receptor Agonism for Proliferation (AID 2283783);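 further: hits increase impedance growth signal above DMSO baseline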
# How it was run: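 Androgen-driven proliferation in 22Rv1 cells is tracked as electrical impedance, taken 80 h after continuous exposure to compound (eight concentrations, 1:4 steps, maximum 100 uM final). Activity is fitted in the positive direction with DMSO as baseline.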
# AR (gene 367) [9] = biological target: AR (gene 367) (UniProt P10275); assay: ACEA_AR_antagonist_80hr: ACEA Biosciences xCELLigence Real-Time Cell Analysis on Androgen Receptor Antagonism for Proliferation (AID 2283787);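 further: 22Rv1 human prostate cancer cells with growth followed by electrical impedance; hits lower the impedance growth signal relative to DMSO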
# How it was run: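 Growth-kinetic antagonist readout in 22Rv1 cells, taken 80 h after continuous compound exposure. Activity fitted as signal loss relative to DMSO negative control.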
# [10] = biological target: Nucleoli Translocation, AR (gene 367) (UniProt P10275); assay: UPITT_HCI_U2OS_AR_TIF2_Nucleoli_Agonist: University of Pittsburgh U2OS Androgen Receptor-Transcriptional Intermediary Factor 2 (AR-TIF2) Agonism High Content Imaging Assay for Nucleoli Translocation (AID 2283998)
# How it was run: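 Nucleolar translocation of AR-RFP, with TIF2-GFP coexpressed in human osteosarcoma U2OS, imaged by high-content fluorescence. Compounds tested singly at 20 uM final, confirmed in triplicate, then titrated 0.195–50 uM final; gain-of-signal relative to DMSO.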
# [11] = biological target: Ratio of Nucleoli Translocation and Cytoplasm, AR (gene 367) (UniProt P10275); assay: UPITT_HCI_U2OS_AR_TIF2_Nucleoli_Cytoplasm_Ratio_Antagonist: University of Pittsburgh U2OS Androgen Receptor-Transcriptional Intermediary Factor 2 (AR-TIF2) Antagonism High Content Imaging Assay for Ratio of Nucleoli Translocation and Cytoplasm (AID 2283999);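 further: antagonists lower the DHT-driven ratio of nucleolar to cytoplasmic red signal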
# How it was run: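 High-content imaging quantifies the red nucleolar:cytoplasmic fluorescence ratio in U2OS cells with AR-RFP and TIF2-GFP. Final concentrations are 20 uM (screen) or 0.195–50 uM (dose response), analysed against DHT as baseline.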
# [12] = biological target: Ratio of Nucleoli Translocation and Cytoplasm, AR (gene 367) (UniProt P10275); assay: UPITT_HCI_U2OS_AR_TIF2_Nucleoli_Cytoplasm_Ratio_Agonist: University of Pittsburgh U2OS Androgen Receptor-Transcriptional Intermediary Factor 2 (AR-TIF2) Agonism High Content Imaging Assay for Ratio of Nucleoli Translocation and Cytoplasm (AID 2284000);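 further: hits raise the red nucleolar to cytoplasm ratio above vehicle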
# How it was run: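 Read-out first: nucleolar-to-cytoplasm ratio of red (AR-RFP) signal, quantified by high-content imaging in U2OS cells co-expressing TIF2-GFP. Activity is scored as signal increase over DMSO. Single-point screening used 20 uM final (0.2% DMSO).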
# [13] = biological target: human Peripheral-type Benzodiazepine Receptor (PBR), TSPO (gene 706) (UniProt P30536); assay: NVS_MP_hPBR: NovaScreen (NVS) Membrane Protein Assay for human Peripheral-type Benzodiazepine Receptor (PBR) (AID 2283331);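 further: hits reduce radioligand binding relative to DMSO baseline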
# How it was run: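 Scintillation counts of filter-bound radioligand served as read-out after 1 h chemical dosing of human colonic membrane preparations. Activity was scored as signal loss against DMSO; initial duplicates at 25 uM, confirmatory concentration series afterward.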
# [14] = biological target: rat Peripheral-type Benzodiazepine Receptor (PBR), Tspo (gene 24230) (UniProt P16257); assay: NVS_MP_rPBR: NovaScreen (NVS) Membrane Protein Assay for rat Peripheral-type Benzodiazepine Receptor (PBR) (AID 2283335)
# How it was run: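 Radioligand displacement, rat kidney membrane prep, 1 h exposure, filter-based scintillation read; DMSO baseline, loss-of-signal scored. Primary screen at 25 uM in duplicate, actives followed up in concentration series.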
# [15] = biological target: Bile acid receptor (Homo sapiens) (UniProt Q96RI1); assay: OT_FXR_FXRSRC1_0480: Odyssey Thera (OT) 8-hour HEK293T Protein-Complementation Assay for Farnesoid X receptor/SRC-1 Co-activator (AID 2283383)
# How it was run: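 Co-activator recruitment to FXR was measured in living HEK293T cells, where interaction of the two fused partners restored an active fluorescent reporter. Signal gain after 8 h treatment was referenced to DMSO.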
# [16] = biological target: CCAAT/enhancer-binding protein beta (Homo sapiens) (UniProt P17676); assay: ATG_C_EBP_CIS: Attagene CIS-FACTORIAL HepG2 Assay for human CCAAT/Enhancer Binding Protein (C/EBP) beta (AID 2282927; active means hit-call score of the fitted dose curve at least 0.9, where 1 is the maximum; inactive means score below 0.9); conditions: HepG2 Attagene cis-factorial transcription factor reporter; actives raise or lower the signal
# How it was run: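 Endogenous transcription factor activity in human liver HepG2 cells is inferred from induction of a CEBPB-linked reporter mRNA. Exposure lasts 24 h; activity is fitted in both directions relative to DMSO.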
# [17] = biological target: human Ephrin type-A Receptor 1 (EphA1), EPHA1 (gene 2041) (UniProt P21709); assay: NVS_ENZ_hEphA1: NovaScreen (NVS) Enzymatic Assay for human Ephrin type-A Receptor 1 (EphA1) (AID 2283158);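 further: activity is signal loss versus DMSO meaning EphA1 kinase inhibition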
# How it was run: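 Fluorescent substrate conversion, resolved by mobility-shift separation, measured 1 hour post-dosing using recombinant enzyme; signal loss relative to DMSO baseline. Single-concentration duplicates at 25 uM preceded singleton concentration series topping at 50 uM.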
# [18] = biological target: human Phosphodiesterase 10 (PDE10), PDE10A (gene 10846) (UniProt Q9Y233); assay: NVS_ENZ_hPDE10: NovaScreen (NVS) Enzymatic Assay for human Phosphodiesterase 10 (PDE10) (AID 2283195)
# How it was run: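 PDE10A, cell-free; 1 h incubation; fluorescence intensity + electrophoretic mobility shift separating substrate/product; DMSO = baseline; 25 uM duplicate primary, CRC up to 50 uM.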
# Ratio of Nucleoli Translocation and Cytoplasm, AR (gene 367), sequence (P10275 whole entry, looked up): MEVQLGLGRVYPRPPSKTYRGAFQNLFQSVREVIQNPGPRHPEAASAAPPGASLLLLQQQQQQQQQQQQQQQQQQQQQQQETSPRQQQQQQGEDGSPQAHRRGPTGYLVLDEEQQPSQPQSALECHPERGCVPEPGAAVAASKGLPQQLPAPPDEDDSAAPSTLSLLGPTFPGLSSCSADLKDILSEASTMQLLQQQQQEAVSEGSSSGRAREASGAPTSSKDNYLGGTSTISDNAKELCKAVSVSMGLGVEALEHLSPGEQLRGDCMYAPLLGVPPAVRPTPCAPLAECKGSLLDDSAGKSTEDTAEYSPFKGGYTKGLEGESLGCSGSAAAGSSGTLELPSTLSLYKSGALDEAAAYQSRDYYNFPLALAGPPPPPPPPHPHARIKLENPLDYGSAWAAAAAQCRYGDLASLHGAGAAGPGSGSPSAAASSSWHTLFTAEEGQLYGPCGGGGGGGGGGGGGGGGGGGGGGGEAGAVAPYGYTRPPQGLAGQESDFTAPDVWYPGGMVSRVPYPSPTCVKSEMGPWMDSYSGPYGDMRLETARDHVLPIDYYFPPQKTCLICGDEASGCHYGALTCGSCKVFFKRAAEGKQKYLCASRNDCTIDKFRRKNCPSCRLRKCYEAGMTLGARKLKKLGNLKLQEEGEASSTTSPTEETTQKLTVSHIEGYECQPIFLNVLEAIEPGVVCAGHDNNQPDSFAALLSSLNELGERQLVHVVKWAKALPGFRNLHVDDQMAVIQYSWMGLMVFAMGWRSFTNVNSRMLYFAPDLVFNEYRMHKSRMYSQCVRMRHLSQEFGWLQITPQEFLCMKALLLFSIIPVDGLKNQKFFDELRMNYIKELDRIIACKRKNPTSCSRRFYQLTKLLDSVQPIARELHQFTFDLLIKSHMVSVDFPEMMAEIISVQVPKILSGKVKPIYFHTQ
# Androgen Receptor/SRC-1 Co-activator, AR (gene 367), sequence (P10275 whole entry, looked up, the tested form may be a part): as the sequence (P10275 whole entry, looked up) above
# AR (gene 367), sequence (P10275 whole entry, looked up): as above
# CCAAT/enhancer-binding protein beta (Homo sapiens), sequence (P17676 whole entry, looked up): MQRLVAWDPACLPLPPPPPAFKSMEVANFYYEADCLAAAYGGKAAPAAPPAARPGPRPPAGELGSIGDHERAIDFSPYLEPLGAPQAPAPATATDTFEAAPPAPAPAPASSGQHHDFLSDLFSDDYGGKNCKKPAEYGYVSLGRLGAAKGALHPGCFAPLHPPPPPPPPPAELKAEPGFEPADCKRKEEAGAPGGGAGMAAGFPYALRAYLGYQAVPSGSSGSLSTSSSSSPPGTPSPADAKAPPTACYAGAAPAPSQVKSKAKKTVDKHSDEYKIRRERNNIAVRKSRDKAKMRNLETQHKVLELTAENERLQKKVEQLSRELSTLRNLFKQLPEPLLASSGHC
# human Retinoic Acid Receptor beta (RARb), RARB (gene 5915), sequence (P10826 whole entry, looked up, the tested form may be a part): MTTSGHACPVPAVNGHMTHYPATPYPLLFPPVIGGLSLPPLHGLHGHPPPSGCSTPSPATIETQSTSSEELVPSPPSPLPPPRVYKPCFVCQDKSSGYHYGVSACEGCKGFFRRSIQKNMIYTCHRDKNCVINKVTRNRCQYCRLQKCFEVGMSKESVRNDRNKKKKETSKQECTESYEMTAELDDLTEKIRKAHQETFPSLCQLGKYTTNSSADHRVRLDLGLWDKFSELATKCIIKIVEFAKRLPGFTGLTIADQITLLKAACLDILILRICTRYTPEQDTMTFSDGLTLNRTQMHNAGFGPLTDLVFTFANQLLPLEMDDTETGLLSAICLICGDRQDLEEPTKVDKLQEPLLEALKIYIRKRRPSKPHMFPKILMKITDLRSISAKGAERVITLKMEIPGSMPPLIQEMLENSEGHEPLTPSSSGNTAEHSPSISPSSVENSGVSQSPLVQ
# human Ephrin type-A Receptor 1 (EphA1), EPHA1 (gene 2041), sequence (P21709 whole entry, looked up): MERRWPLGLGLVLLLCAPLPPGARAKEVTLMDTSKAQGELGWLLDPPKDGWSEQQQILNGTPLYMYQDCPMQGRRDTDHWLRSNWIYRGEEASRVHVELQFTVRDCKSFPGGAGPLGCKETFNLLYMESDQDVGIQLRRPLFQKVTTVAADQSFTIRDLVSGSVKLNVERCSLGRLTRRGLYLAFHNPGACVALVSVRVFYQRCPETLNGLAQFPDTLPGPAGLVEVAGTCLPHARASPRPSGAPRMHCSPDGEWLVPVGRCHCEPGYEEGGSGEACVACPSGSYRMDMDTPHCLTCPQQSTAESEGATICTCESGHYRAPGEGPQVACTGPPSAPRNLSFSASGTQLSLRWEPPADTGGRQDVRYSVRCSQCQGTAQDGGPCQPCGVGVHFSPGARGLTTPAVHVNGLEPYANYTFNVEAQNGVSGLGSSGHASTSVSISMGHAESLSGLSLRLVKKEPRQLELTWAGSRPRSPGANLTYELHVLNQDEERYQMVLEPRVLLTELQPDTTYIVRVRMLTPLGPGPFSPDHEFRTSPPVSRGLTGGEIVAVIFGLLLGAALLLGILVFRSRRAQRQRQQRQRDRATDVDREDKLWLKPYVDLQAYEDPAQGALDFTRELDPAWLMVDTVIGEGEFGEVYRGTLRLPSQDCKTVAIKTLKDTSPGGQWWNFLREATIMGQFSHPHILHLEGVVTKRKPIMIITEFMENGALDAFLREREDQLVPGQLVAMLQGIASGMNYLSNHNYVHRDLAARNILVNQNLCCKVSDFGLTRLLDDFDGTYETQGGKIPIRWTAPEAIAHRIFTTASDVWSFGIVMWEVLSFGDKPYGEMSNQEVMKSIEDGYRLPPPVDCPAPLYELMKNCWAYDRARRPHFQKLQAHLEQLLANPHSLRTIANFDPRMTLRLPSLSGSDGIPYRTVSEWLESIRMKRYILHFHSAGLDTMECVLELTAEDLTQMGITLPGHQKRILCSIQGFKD
# Retinoic acid receptor alpha (Homo sapiens), sequence (P10276 whole entry, looked up, the tested form may be a part): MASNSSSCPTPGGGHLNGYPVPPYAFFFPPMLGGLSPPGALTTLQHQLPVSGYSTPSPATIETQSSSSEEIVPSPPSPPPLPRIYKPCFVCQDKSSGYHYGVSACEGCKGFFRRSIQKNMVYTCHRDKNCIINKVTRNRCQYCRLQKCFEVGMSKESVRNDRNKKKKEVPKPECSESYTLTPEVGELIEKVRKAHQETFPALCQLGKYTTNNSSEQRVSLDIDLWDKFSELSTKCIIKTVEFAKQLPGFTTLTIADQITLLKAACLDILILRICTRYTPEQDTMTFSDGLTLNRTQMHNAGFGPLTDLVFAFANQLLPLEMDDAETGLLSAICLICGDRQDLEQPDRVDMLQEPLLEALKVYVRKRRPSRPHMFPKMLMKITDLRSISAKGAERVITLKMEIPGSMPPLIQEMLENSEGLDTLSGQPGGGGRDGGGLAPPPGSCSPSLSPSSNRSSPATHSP
compound,measurement,setting,value
Oc1cccc2ccccc12,outcome,[1],inactive
same,outcome,[2],inactive
same,AC50,SERPINA7 (gene 6906),4.58 µM (active)
same,AC50,TTR (gene 7276),3.07 µM (active)
CO[Si](CCCNCCN)(OC)OC,outcome,[3],inactive
same,outcome,[4],inactive
same,outcome,[5],inactive
same,outcome,[6],inactive
same,outcome,[7],inactive
same,outcome,AR (gene 367) [8],inactive
same,outcome,AR (gene 367) [9],inactive
same,outcome,[10],inactive
same,outcome,[11],inactive
same,outcome,[12],inactive
CC(=[OH+])/C=C(/C)[O-].CC(=[OH+])/C=C(/C)[O-].CC(=[OH+])/C=C(/C)[O-].[Al],outcome,[13],inactive
same,AC50,[14],7.03 µM (active)
CC(=O)OC(C)(C)Cc1ccccc1,outcome,[15],inactive
COc1ccc2ccccc2c1,outcome,[16],inactive
C[N+](C)(C)CC(=O)[O-],outcome,[17],inactive
same,outcome,[18],inactive
